Experimental data reported in PubChem BioAssay (Tox21).
Several values for one entry are separate records, joined by “and”; a condition that tells them apart may be missing. Equal values may be shown once. Records with an inconclusive call do not appear. A call without a number means that no potency is given here. The source holds several records for some structures; these can differ, active in one and inactive in another. Activity calls are given as the source filed them. Unless noted, calls follow the shape of the full dose curve.

Key:
[1] = Nuclear factor erythroid 2-related factor 2/antioxidant responsive element (Nrf2/ARE) small molecule agonists: qHTS cell viability counter screen in human keratinocytes (AID 1919968; active = well fitted curve in the direction sought with a large enough effect in the repeat runs; an effect the other way counts as inactive or inconclusive; also: nearly all actives have a fitted effect of over 55% in size)
How it was run: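 Viability counter-screen: KeratinoSens reporter cells, DMSO-delivered compounds, 23 h at 37 C, CellTiter-Fluor fluorescence.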

[2] = Nuclear factor erythroid 2-related factor 2/antioxidant responsive element (Nrf2/ARE) small molecule agonists: luciferase reporter gene qHTS assay in human keratinocytes (AID 1919969); also: nearly all actives have a fitted effect of over 35% in size; also: potency is read from the fitted curve at half-maximal effect
[3] = target: Gonadotropin-releasing hormone receptor (Homo sapiens) (UniProt P30968); test: Human gonadotropin-releasing hormone receptor (GnRHR) small molecule agonists, calcium flux assay in GnRHR-HEK293 cells (AID 1920063); also: nearly all actives have a fitted effect of over 35% in size
Gonadotropin-releasing hormone receptor (Homo sapiens), sequence (P30968 whole entry, looked up): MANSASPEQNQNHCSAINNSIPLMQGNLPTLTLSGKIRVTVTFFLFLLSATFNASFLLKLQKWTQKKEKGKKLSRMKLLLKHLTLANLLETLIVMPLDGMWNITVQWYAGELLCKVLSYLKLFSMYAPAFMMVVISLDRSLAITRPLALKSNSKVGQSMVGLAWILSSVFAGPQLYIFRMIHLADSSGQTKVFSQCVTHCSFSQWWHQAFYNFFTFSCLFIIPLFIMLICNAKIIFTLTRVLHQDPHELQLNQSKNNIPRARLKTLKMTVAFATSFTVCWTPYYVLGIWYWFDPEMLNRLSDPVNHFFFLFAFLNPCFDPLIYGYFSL
How it was run: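 Tox21-format agonist screen using human GnRHR-expressing HEK293 cells and a fluorescent calcium dye; kinetic 3-min fluorescence reading after compound addition, 15-point concentration series run in triplicate.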

[4] = target: KiSS-1 receptor (Homo sapiens) (UniProt Q969F8); test: Human kisspeptin (KISS1R) small molecule agonists, calcium flux assay in KISS1R-HEK293 cells (AID 1920064; active = well fitted curve in the direction sought with a large enough effect in the repeat runs; an effect the other way counts as inactive or inconclusive)
KiSS-1 receptor (Homo sapiens), sequence (Q969F8 whole entry, looked up): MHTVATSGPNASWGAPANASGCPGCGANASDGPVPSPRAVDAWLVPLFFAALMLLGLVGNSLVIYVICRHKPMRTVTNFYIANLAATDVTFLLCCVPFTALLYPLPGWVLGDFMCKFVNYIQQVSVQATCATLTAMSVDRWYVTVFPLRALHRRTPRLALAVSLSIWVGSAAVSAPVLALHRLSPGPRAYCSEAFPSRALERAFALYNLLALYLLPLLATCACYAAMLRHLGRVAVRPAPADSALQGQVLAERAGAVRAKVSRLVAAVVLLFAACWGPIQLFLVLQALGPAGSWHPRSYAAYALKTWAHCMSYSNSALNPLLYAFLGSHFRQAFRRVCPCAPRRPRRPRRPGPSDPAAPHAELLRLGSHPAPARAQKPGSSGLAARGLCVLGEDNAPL
How it was run: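 Intracellular calcium mobilization in KISS1R-HEK293 cells was recorded by fluorescence (Ex/Em 480/540) for 3 min following compound addition to cells pre-loaded 1 h with calcium dye.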

[5] = G protein-coupled receptor (GPCR) small molecule agonists, calcium flux assay: HEK293 wild type cell line counter screen (AID 1920065)
How it was run: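 In this agonist-mode screen, ATP is the positive control and DMSO the vehicle. Cells grow 18 h before a 1 h dye incubation at 37 C; signal is taken at Ex/Em 480/540 over 3 min.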

[6] = p53 small molecule agonists, cell-based qHTS assay with human liver microsomes (AID 1963577)
How it was run: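 p53RE-bla reporter cells were pre-incubated 5 h at 37 C, then treated with compounds plus human liver microsomes (0.5 mg/mL final) and NADPH (0.5 mg/mL final) for 16 h at 37 C. Beta-lactamase activity was read by LiveBLAzer fluorescence after 2 h at room temperature.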

[7] = p53 small molecule agonists, cell-based qHTS assay with rat liver microsomes (AID 1963578)
How it was run: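 p53RE-bla cells were exposed to compounds together with rat liver microsomes (0.5 mg/mL final) and NADPH (0.5 mg/mL final) for 16 h at 37 C, then read by LiveBLAzer beta-lactamase fluorescence after 2 h at room temperature.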

[8] = p53 small molecule agonists, cell-based qHTS assay with human liver microsomes: qHTS cell viability counter screen (AID 1963579); also: nearly all actives have a fitted effect of over 45% in size
How it was run: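 p53RE-bla cells (4,000/well) were pre-incubated 5 h at 37 C, then given compounds in DMSO plus human liver microsomes (0.5 mg/mL final) and NADPH (0.5 mg/mL final) for 16 h at 37 C. Viability was read by CellTiter-Glo luminescence.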

[9] = p53 small molecule agonists, cell-based qHTS assay with rat liver microsomes: qHTS cell viability counter screen (AID 1963580); also: nearly all actives have a fitted effect of over 45% in size
How it was run: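 Intracellular ATP, by CellTiter-Glo luminescence, defines viability. HCT-116 p53RE-bla cells, 4,000 per well, were compound-treated in the presence of rat liver microsomes and NADPH for 16 h at 37 C.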

[10] = p53 small molecule agonists, cell-based qHTS assay: qHTS cell viability counter screen (AID 1963581); also: nearly all actives have a fitted effect of over 45% in size
How it was run: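 Compounds are pinned onto HCT-116 p53RE-bla cells and left 16 h at 37 C. Following the reporter FRET read, ATP is quantified by CellTiter-Glo luminescence after 30 min at room temperature.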

[11] = p53 small molecule agonists, cell-based qHTS assay (AID 1963582; active = well fitted activation curve with a large enough effect in the signal ratio in the repeat runs, not every such curve was filed as active; the % refers to the signal ratio)
How it was run: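 Agonist activity was scored from beta-lactamase FRET fluorescence in p53RE-bla cells treated 16 h at 37 C with compounds in DMSO, substrate incubation being 2 h at room temperature.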

[12] = target: 5-hydroxytryptamine receptor 2A (Homo sapiens) (UniProt P28223); test: 5-hydroxytryptamine receptor 2A (HTR2A) small molecule antagonists, cell-based qHTS assay (AID 1963586); also: nearly all actives have a fitted effect of over 45% in size
5-hydroxytryptamine receptor 2A (Homo sapiens), sequence (P28223 whole entry, looked up): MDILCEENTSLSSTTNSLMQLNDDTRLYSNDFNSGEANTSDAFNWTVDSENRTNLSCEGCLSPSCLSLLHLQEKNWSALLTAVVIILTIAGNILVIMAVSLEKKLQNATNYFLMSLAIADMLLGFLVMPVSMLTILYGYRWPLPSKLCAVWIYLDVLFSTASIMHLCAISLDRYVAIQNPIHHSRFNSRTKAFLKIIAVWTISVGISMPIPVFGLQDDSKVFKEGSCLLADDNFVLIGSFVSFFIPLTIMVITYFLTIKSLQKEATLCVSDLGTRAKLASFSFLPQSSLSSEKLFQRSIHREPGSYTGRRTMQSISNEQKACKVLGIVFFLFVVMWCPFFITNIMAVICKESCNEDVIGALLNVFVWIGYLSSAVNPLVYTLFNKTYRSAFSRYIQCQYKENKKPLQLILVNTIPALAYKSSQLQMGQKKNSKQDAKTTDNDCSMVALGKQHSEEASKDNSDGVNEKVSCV
How it was run: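 Antagonist-mode intracellular calcium assay: DOI (4 nM) added after 5 min compound pre-incubation at room temperature to dye-loaded HTR2A-CHO cells. Fluorescence followed for 3 min, sampled every second.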

[13] = target: 5-hydroxytryptamine receptor 2A (Homo sapiens) (UniProt P28223); test: 5-hydroxytryptamine receptor 2A (HTR2A) small molecule agonists, cell-based qHTS assay (AID 1963587); also: nearly all actives have a fitted effect of over 30% in size
How it was run: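 Kinetic calcium-flux fluorescence (2 min, 1 sec intervals) after compound addition in agonist mode. HTR2A-CHO cells were cultured 18 h, then dye-loaded 1 h at 37 C.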

[14] = target: Muscarinic acetylcholine receptor M1 (Homo sapiens) (UniProt P11229); test: Cholinergic receptor muscarinic 1 (CHRM1) small molecule antagonists, cell-based qHTS assay (AID 1963588); also: nearly all actives have a fitted effect of over 40% in size
Muscarinic acetylcholine receptor M1 (Homo sapiens), sequence (P11229 whole entry, looked up): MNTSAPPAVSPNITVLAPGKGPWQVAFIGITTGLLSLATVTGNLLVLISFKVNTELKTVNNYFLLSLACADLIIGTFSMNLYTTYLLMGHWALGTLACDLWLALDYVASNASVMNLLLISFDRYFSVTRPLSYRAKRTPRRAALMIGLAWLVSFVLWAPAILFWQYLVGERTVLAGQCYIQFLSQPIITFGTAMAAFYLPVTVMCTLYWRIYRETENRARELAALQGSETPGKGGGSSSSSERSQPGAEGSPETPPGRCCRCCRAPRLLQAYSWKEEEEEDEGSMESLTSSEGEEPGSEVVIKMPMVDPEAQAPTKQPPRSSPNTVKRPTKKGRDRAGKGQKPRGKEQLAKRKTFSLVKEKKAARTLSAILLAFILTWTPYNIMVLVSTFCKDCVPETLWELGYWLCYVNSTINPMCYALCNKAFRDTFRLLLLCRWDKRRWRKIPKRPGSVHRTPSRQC
How it was run: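 CHRM1-CHO calcium-flux assay, antagonist mode. Cells were seeded 18 h, dye-loaded 1 h at 37 C and given compound for 5 min at RT, then acetylcholine was added at 50nM. FDSS fluorescence was read 3 min; 15 concentrations, three runs.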

[15] = target: Muscarinic acetylcholine receptor M1 (Homo sapiens) (UniProt P11229); test: Cholinergic receptor muscarinic 1 (CHRM1) small molecule agonists, cell-based qHTS assay (AID 1963589); also: nearly all actives have a fitted effect of over 35% in size
How it was run: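 Stable CHRM1-CHO cells (human receptor) were incubated 18 h, dye-loaded for 1 h at 37 C and exposed to test compounds for agonist activity, with calcium-dependent fluorescence followed kinetically.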

[16] = cAMP Responsive Elements (CRE) small molecule antagonists, cell-based qHTS assay (AID 1963591; active = well fitted inhibition curve with a large enough effect in the signal ratio in the repeat runs, not every such curve was filed as active; the % refers to the signal ratio)
How it was run: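 qHTS in CRE-bla HEK 293T cells: compound in DMSO, then 0.25 uM NKH477 (final), 3 h at 37 °C/5% CO2; beta-lactamase FRET read-out after 2 h substrate incubation.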

[17] = target: Beta-2 adrenergic receptor (Homo sapiens) (UniProt P07550); test: Adrenergic beta2 receptor (ADRB2) small molecule antagonists, cell-based qHTS assay (AID 1963592); also: nearly all actives have a fitted effect of over 50% in size; also: potency is read from the fitted curve at half-maximal effect
Beta-2 adrenergic receptor (Homo sapiens), sequence (P07550 whole entry, looked up): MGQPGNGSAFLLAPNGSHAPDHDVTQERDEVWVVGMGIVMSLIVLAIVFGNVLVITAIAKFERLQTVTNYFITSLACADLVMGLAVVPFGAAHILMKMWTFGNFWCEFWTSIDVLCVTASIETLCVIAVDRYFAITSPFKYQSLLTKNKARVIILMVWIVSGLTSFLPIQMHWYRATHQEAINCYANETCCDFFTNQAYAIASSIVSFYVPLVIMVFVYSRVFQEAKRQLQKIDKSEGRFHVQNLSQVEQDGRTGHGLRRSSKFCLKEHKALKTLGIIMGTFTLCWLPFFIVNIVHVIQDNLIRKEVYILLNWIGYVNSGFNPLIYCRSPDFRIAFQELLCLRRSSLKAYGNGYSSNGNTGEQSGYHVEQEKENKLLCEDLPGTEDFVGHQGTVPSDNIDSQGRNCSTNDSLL
How it was run: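 Cells (CHO, stable ADRB2 overexpression) incubated 18-20hr at 37C; compounds added from DMSO; agonist mix (1nM isoproterenol, 100uM IBMX, 25uM Ro-20-1724) added; 0.5hr RT; d2-cAMP and anti-cAMP-cryptate added; 1hr RT; 665/615 nm read.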

[18] = target: D(2) dopamine receptor (Homo sapiens) (UniProt P14416); test: Dopamine D2 receptor (DRD2) small molecule agonists, cell-based qHTS assay (AID 1963594); also: nearly all actives have a fitted effect of over 35% in size
D(2) dopamine receptor (Homo sapiens), sequence (P14416 whole entry, looked up): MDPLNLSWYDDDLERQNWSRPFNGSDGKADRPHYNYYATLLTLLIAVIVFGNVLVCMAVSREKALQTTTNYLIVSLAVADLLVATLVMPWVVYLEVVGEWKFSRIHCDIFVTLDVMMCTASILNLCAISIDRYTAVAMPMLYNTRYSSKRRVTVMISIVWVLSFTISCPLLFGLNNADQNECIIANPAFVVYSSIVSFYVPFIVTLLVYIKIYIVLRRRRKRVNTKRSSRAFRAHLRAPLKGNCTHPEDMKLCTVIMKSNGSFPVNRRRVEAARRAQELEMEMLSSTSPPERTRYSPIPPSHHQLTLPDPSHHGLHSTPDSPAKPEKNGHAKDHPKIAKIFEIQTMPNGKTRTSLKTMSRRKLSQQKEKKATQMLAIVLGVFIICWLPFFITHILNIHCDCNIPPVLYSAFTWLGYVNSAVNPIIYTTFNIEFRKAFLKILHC
How it was run: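 cAMP accumulation in DRD2-HEK293 cells measured by HTRF after 1 h detection; compounds added 10 min before NKH477 (200nM […]) forskolin-analogue stimulation, 30 min at room temperature, with Ro20-1724 present at 0.1 mM final.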

[19] = target: D(2) dopamine receptor (Homo sapiens) (UniProt P14416); test: Dopamine D2 receptor (DRD2) small molecule antagonists, cell-based qHTS assay (AID 1963595; active = well fitted inhibition curve with a large enough effect in the signal ratio in the repeat runs, with a control signal flat; the % refers to the signal ratio)
How it was run: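 Antagonist mode in DRD2-HEK293 cells: after compound addition with 0.1 mM Ro20-1724, cells received quinpirole (12 nM) and NKH477 (200 nM) for 30 min at room temperature; HTRF cAMP read after 1 h detection.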

[20] = cAMP Responsive Elements (CRE) small molecule agonists, cell-based qHTS assay (AID 1963590)
How it was run: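 FRET-based beta-lactamase readout (LiveBLAzer B/G, 2 h RT) quantified CRE activation in HEK 293T CRE-bla cells after 3 h treatment with DMSO-dissolved compounds.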

Compound	Potency [1]	Potency [2]	Potency [3]	Potency [4]	Potency [5]	Potency [6]	Potency [7]	Potency [8]	Potency [9]	Potency [10]	Potency [11]	Potency [12]	Potency [13]	Potency [14]	Potency [15]	Potency [16]	Potency [17]	Potency [18]	Potency [19]	Potency [20]
CC(C)(N)CO	inactive	inactive	inactive	inactive	inactive	inactive	inactive	inactive	inactive	inactive	inactive	inactive	inactive	inactive	inactive	inactive	inactive	inactive	inactive	–
CCCCC(CC)COC(=O)/C=C\C(=O)OCC(CC)CCCC (stereo not drawn)	inactive	inactive	inactive	inactive	inactive	inactive	inactive	inactive	inactive	inactive	inactive	inactive	inactive	inactive	inactive	inactive	inactive	inactive	inactive	inactive
Cc1cc(C)c(O)c(C)c1	inactive	inactive	inactive	inactive	inactive	inactive	inactive	inactive	inactive	inactive	inactive	inactive	inactive	inactive	–	inactive	inactive	inactive	inactive	inactive
CCCCCCCCCC(=O)O	inactive	inactive	inactive	inactive	inactive	inactive	inactive	inactive	inactive	inactive	inactive	inactive	inactive	inactive	inactive	inactive	inactive	inactive	inactive	–
O=C(O)C1=NN(c2ccc(S(=O)(=O)O)cc2)C(=O)C1	inactive	inactive	inactive	inactive	inactive	inactive	inactive	inactive	inactive	inactive	inactive	inactive	inactive	inactive	inactive	inactive	inactive	–	inactive	inactive
O=C1C(c2[nH]c3ccccc3c2O)=Nc2ccccc21	inactive	inactive	inactive	inactive	inactive	inactive	inactive	inactive	inactive	inactive	inactive	inactive	inactive	inactive	–	inactive	inactive	inactive	inactive	inactive
OC1CCCCC1	inactive	inactive	inactive	inactive	inactive	inactive	inactive	inactive	inactive	inactive	inactive	inactive	inactive	inactive	inactive	–	inactive	–	inactive	inactive
CC1=C(C)S(=O)(=O)CCS1(=O)=O	inactive	6.73 µM (active) and 8.63 µM (active)	inactive	inactive	inactive	inactive	inactive	inactive	inactive	inactive	inactive	inactive	inactive	inactive	inactive	inactive	inactive and 13.7 µM (active)	inactive	inactive	inactive
COc1ccc(C(=O)c2ccccc2O)c(O)c1	inactive	inactive	inactive	inactive	inactive	inactive	inactive	inactive	inactive	inactive	inactive	inactive	inactive	inactive	inactive	inactive	inactive	inactive	inactive	inactive
Nc1ccccc1[N+](=O)[O-]	inactive	inactive	inactive	inactive	inactive	inactive	inactive	inactive	inactive	inactive	inactive	inactive	inactive	inactive	inactive	inactive	–	inactive	inactive	inactive
CC(O)CN(CCN(CC(C)O)CC(C)O)CC(C)O (stereo not drawn)	inactive	inactive	inactive	inactive	inactive	inactive	inactive	inactive	inactive	inactive	inactive	inactive	inactive	inactive	inactive	inactive	–	inactive	inactive	inactive
CCCCC(CC)COC(=O)c1ccc(C(=O)OCC(CC)CCCC)cc1 (stereo not drawn)	inactive	inactive	inactive	inactive	inactive	inactive	inactive	inactive	inactive	inactive	inactive	inactive	inactive	inactive	–	inactive	inactive	–	inactive	inactive
CCCCCCCCCCCCCCCO	inactive	54.9 µM (active) and inactive	inactive	inactive	inactive	inactive	inactive	inactive	inactive	inactive	inactive	inactive	inactive	inactive	inactive	inactive	inactive	inactive	inactive	inactive
COC(=O)C1CCC(C(=O)OC)CC1 (stereo not drawn)	inactive	inactive	inactive	inactive	inactive	inactive	inactive	inactive	inactive	inactive	inactive	inactive	inactive	inactive	inactive	–	inactive	inactive	inactive	inactive
